Laboratory results reported in PubChem BioAssay AID1259313 (Sanford-Burnham Center for Chemical Genomics, 2017).
The whole screen tested about 340,000 compounds, of which about 8,500 (2.5%) were called active. Many of the other results were omitted from the sample, so actives are more common in it than they were. Values without a mark were called inactive.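 How the source made its calls: active means melting temperature shift of at least 10% of the positive control shift, at one fixed dose; inactive means the rest.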

Tested on: Glutamate receptor ionotropic, NMDA 3A (GRIN3A) ligand-binding domain
Assay: NR3A LBD thermal stabilization by compounds – biophysical, differential scanning fluorimetry, uHTS, primary screen (AID 1259313)
Details: at 25 µM, stronger effect = higher value, 0% = protein alone, 100% = glycine-bound protein

Row | Compound | Tm shift relative to glycine control
1 | COc1ccc2nc(Nc3nc4cc5c(cc4s3)OCCO5)sc2c1 | 12.4% (active)
2 | O=C(Nc1nc2ccccc2s1)c1ccc2c(c1)OCO2 | 12.1% (active)
3 | NC1=NC(=O)S/C1=C\c1ccc(O)cc1 | 32.2% (active)
4 | CN1CCN(C(=O)c2ccc(-c3ccc(Br)cc3)o2)CC1 | 1.11%
5 | Cc1cccc(NC(=O)CCn2c(=O)oc3ccccc32)c1 | -0.8%
6 | CCOc1ccc(Nc2nc(Cc3nnc(SCC(=O)c4ccc(C)cc4)o3)cs2)cc1 | -12.6%
7 | Cc1ccc(-c2csc(NCCc3nc4cc(Cl)c(Cl)cc4n3CCOCCO)n2)cc1 | -1.81%
8 | C=CCN1C(=O)C(O)(CC(=O)c2ccc(Cl)cc2)c2ccccc21 (stereo not drawn) | -2.1%
9 | Cc1nn(-c2ccccc2)c2[nH]c(C(F)(F)F)cc(=O)c12 | -11.2%
10 | O=C(COc1ccc([N+](=O)[O-])cc1Cl)Nn1cnnc1 | 1.68%
11 | CC(=O)NS(=O)(=O)c1ccc(NC(=O)/C=C/c2ccccc2Cl)cc1 | -4.31%
12 | CCCCC1(C(=O)OCC)NC(c2ccc(O)cc2)C2C(=O)N(c3ccccc3)C(=O)C21 (stereo not drawn) | -1.17%
13 | Cc1ccc(NC(=O)CCN2C(=O)c3ccccc3C2=O)cc1C | -0.19%
14 | Cc1cc(/C=N/n2cnnc2)c(C)n1-c1ccc2ncccc2c1 | -0.4%
15 | Nc1ncnc(Nc2cccc(Cl)c2Cl)n1 | -0.42%
16 | C[n+]1ccc(/C=C/c2c[nH]c3ccccc23)cc1 | -3.88%
17 | COc1ccc(S(=O)(=O)N2CCCCCC2)cc1NC(=O)Cc1ccc(OC)c(OC)c1 | 0.44%
18 | CSc1ccc(Cl)c(C(=O)OCC(=O)N2CC(C)OC(C)C2)c1 (stereo not drawn) | 1.12%
19 | Cc1cc(NCc2ccco2)n2c(nc3ccccc32)c1C#N | 19.7% (active)
20 | COc1ccc([C@H]2CC(=O)C=C(/C=C/c3ccc(Cl)cc3)C2)cc1 | 25.2% (active)

Row | Compound | Tm shift relative to glycine control
21 | Cc1ccc(Nc2c(O)nc[nH]c2=O)cc1C | -3.98%
22 | COC(=O)c1ccccc1SC1CC(=O)N(c2cccc(C)c2)C1=O (stereo not drawn) | -2.37%
23 | CCN1CC(CN(C)Cc2nc(-c3ccc(Cl)cc3)no2)CC1=O (stereo not drawn) | -0.89%
24 | O=C(OC12CC3CC(CC(C3)C1)C2)c1ccc(NCc2cc(O)ccc2O)cc1 | 33.5% (active)
25 | COc1ccc(C2C(C#N)=C(N)Oc3cc(N)ccc32)cc1OC (stereo not drawn) | -4.08%
26 | Brc1ccc(-c2csc(N/N=C/c3cccnc3)n2)cc1 | 3.34%
27 | COc1ccc(-c2cc(C(=O)n3cnc4ccccc43)c3ccccc3n2)cc1 | -1.16%
28 | COc1ccc(F)c(-c2nc(CN3CCC(c4ccccc4)CC3)c(C)o2)c1 | -0.88%
29 | Cn1c(=O)c2ccccc2n(CC(=O)Nc2ccc3c(c2)OCCO3)c1=O | -1.03%
30 | O=C(CN1C(=O)CC(c2ccccc2)=Nc2ccccc21)NC1CCCCC1 | 300% (active)
31 | O=C1CC(c2cccc(Cl)c2)CC(O)=C1C=Nc1ccccc1 (stereo not drawn) | -0.75%
32 | COc1ccc(N2CCN(C(=O)[C@@H](NC(=O)c3cc(OC)cc(OC)c3)C(C)C)CC2)cc1 | -0.58%
33 | CC(C)=CCc1ccc(O)c(=O)cc1C(C)C | -5.18%
34 | CC(NC(=O)c1cc(=O)[nH]c2ccccc12)c1ccc(F)cc1F (stereo not drawn) | -1.44%
35 | COc1ccc(CNC(=O)CCCn2nc(C)c([N+](=O)[O-])c2C)cc1 | 2.36%
36 | NS(=O)(=O)c1ccc2nc(NC(=O)C3=COCCO3)sc2c1 | -8.75%
37 | CCc1cc(C(N)=O)c(NC(=O)c2ccc(OC)cc2)s1 | 12.6% (active)
38 | O=C(O)c1ccc([N+](=O)[O-])cc1Sc1ccsc1 | 1.67%
39 | Cc1ccccc1Nc1nc(N)nc(COC(=O)CCC(=O)c2ccc(F)cc2)n1 | -0.42%
40 | COc1ccc(NC(=O)CS(=O)(=O)c2ccccc2)cc1 | 2.82%

Row | Compound | Tm shift relative to glycine control
41 | O=C(NCc1cccnc1)C(=O)Nc1nc(-c2ccccc2)cs1 | -0.2%
42 | O=C(N/N=C/c1ccc(Cl)c(Cl)c1)c1ccc2nc[nH]c2c1 | 27.4% (active)
43 | CCOc1ccc(N/C=C/C(=O)c2ccccc2)cc1 | -12.3%
44 | Cc1cc(NS(=O)(=O)c2ccc(NC(=O)c3cccnc3)cc2)nc(C)n1 | -0.7%
45 | O=C(Nc1ccc(CSc2ccccc2)cc1)c1ccc(CN2CCOCC2)cc1 | -2.35%
46 | CC(C)c1ccc(NC(=S)NNc2ccc(Cl)c(C(=O)O)c2)cc1 | -0.77%
47 | COc1cc(OC)cc(C(=O)Nc2ncc3c(n2)CC(C)(C)CC3=O)c1 | -0.38%
48 | CCCCn1c(N)c(N(CCC(C)C)C(=O)CC2OC(=O)c3ccccc32)c(=O)[nH]c1=O (stereo not drawn) | -1.19%
49 | O=C1NC(Nc2nc3ccccc3s2)(C(F)(F)F)C(=O)N1C1CCCCC1 (stereo not drawn) | 13.7% (active)
50 | COC(C(=O)Nc1ccc(C(C)=O)cc1)c1ccccc1 (stereo not drawn) | -4.28%
51 | CCCC1(C(=O)OCC)NC(c2ccc(N(C)C)cc2)C2C(=O)N(c3ccc4c(c3)OCCO4)C(=O)C21 (stereo not drawn) | 17% (active)
52 | CCOc1ccc(/C(O)=C2\C(=O)C(=O)N(c3ccc(OC)cc3)C2c2ccccc2[N+](=O)[O-])cc1 (stereo not drawn) | -0.41%
53 | O=C(NCC1(N2CCCCC2)CCCCC1)c1cccc(S(=O)(=O)Nc2ccccc2Cl)c1 | -0.85%
54 | Cc1cccc(C)c1OCC(=O)NC(Cc1c[nH]c2ccccc12)C(=O)O (stereo not drawn) | 0.33%
55 | CCC1CCCCN1CCNS(=O)(=O)c1ccc2c(c1)CCN2C(C)=O (stereo not drawn) | -1.49%
56 | O=C(Nc1nccs1)C1CCCN1S(=O)(=O)c1cccc2cccnc12 (stereo not drawn) | 0.08%
57 | CN(C(=O)CSc1nnc(-c2ccc3c(c2)OCO3)o1)C1CCS(=O)(=O)C1 (stereo not drawn) | 1.73%
58 | COc1cc(/C=N/NC(=O)Nc2ccccc2)ccc1OCCOc1ccccc1C | -1.19%
